According to PubChem BioAssay (Tox21):
Results filed as inconclusive are left out. A call without a number means that no potency is given here. Calls of active or inactive are those of the source. Calls come from the whole dose curve; as a rule, active = well fitted activation curve with a large enough effect in the repeat runs; inconclusive = weak or mixed curves; inactive = flat fitted curve, though single readings scatter.

Test: A CellTox Green Cytotoxicity Assay to monitor cytotoxicity in HEK293 cells - 16 hour (AID 1224888); note: nearly all actives have a fitted effect of over 35% in size
Conditions: CellTox Green fluorescence; series mostly up to 76.8 µM
Text: National Center for Advancing Translational Sciences [NCATS]
NIH Chemical Genomics Center [NCGC]
U.S. Environmental Protection Agency [EPA]
National Institutes of Environmental Health Sciences [NIEHS]
National Toxicology Program [NTP]
Cell-based models are critical for drug discovery. Determining the natural cytotoxic effects resulting from test compounds is an essential research activity. A CellTox Green Cytotoxicity Assay to monitor cytotoxicity in real time of continues cell culture during 40 hours of the compound treatment was used to screen Tox21 10K library compounds in Hek293 cells. CellTox Green Cytotoxicity Assay is a nonlytic, homogeneous, biofluorescent method to measure cytotoxicity in cell culture after experimental manipulation. The assay system uses a proprietary asymmetric cyanine dye that is excluded from viable cells but preferentially stains the dead cell's DNA. […] Viable cells produce no appreciable increases in fluorescence. Therefore, the fluorescence signal produced by the binding interaction with dead cell DNA is proportional to cytotoxicity.
The mixture of Hek293 cell suspension and reagents were dispensed at 600cells/6 ul/well in 1536-well tissue culture treated black solid bottom plates using a Multidrop dispenser. After the assay plates were incubated at a 37 C/5% CO2 incubator for 5 hours, 23 nL of compounds dissolved in DMSO, positive and negative controls was transferred to the assay plate by a pintool work station. The plates were incubated at 37 C for 40 hours. The fluorescence intensity were measured at 0h, 8h, 16h, 24h, 32h and 40h time points using ViewLux plate reader during compound treatment.

| SMILES | Potency |
| --- | --- |
| Cc1c(N(C)CS(=O)(=O)O)c(=O)n(-c2ccccc2)n1C | inactive |
| CC1=NN(c2ccccc2)C(=O)C1 | inactive |
| CCCCOC(=O)CCCCCCCCC(=O)OCCCC | inactive |
| O=c1cc[nH]c(=O)[nH]1 | inactive |
| COc1ccc(O)cc1 | inactive |
| O=C1CCCCCN1 | inactive |
| CN(C)C=O | inactive |
| CCCCCCCCOc1ccc(C(=O)c2ccccc2)c(O)c1 | inactive |
| CCn1cc(C(=O)O)c(=O)c2ccc(C)nc21 | inactive |
| CN/C(=C\[N+](=O)[O-])NCCSCc1ccc(CN(C)C)o1 | inactive |
| C#C[C@]1(O)CC[C@H]2[C@@H]3CCC4=CC(=O)CC[C@@H]4[C@H]3CC[C@@]21CC | inactive |
| N[C@@H](Cc1c[nH]c2ccc(O)cc12)C(=O)O | inactive |
| COCC(C)N (stereo not given) | inactive |
| CC(=O)OC/C=C(C)/C=C/C=C(C)/C=C/C1=C(C)CCCC1(C)C | inactive |
| CC(C)Cc1ccc(C(C)C(=O)O)cc1 (stereo not given) | inactive |
| CC(=O)c1ccc(S(=O)(=O)NC(=O)NC2CCCCC2)cc1 | inactive |
| C=CCOC(=O)CC(C)C | inactive |
| CCc1cc(C(N)=S)ccn1 | inactive |
| NC(N)=NC(N)=NCCc1ccccc1 | inactive |
| CC(=O)Oc1ccccc1C(=O)O | inactive |

| SMILES | Potency |
| --- | --- |
| OC[C@@H](O)[C@@H](O)[C@H](O)[C@H](O)CO | inactive |
| Cc1c(N(C)C)c(=O)n(-c2ccccc2)n1C | inactive |
| CC1(C)O[C@@H]2[C@@H](CO[C@@]3(COS(N)(=O)=O)OC(C)(C)O[C@@H]23)O1 | inactive |
| CN(C)Cc1cc(CN(C)C)c(O)c(CN(C)C)c1 | inactive |
| CCCCOCCOCCSC#N | inactive |
| Cn1cnc2c1c(=O)[nH]c(=O)n2C | inactive |
| C#C[C@]1(O)CC[C@H]2[C@@H]3CCc4cc(O)ccc4[C@H]3CC[C@@]21C | inactive |
| Oc1cccc(O)c1 | inactive |
| C[C@]12CC[C@@H]3c4ccc(O)cc4C[C@@H](CCCCCCCCCS(=O)CCCC(F)(F)C(F)(F)F)[C@H]3[C@@H]1CC[C@@H]2O (stereo not given in full) | inactive |
| CCCCCCCCCCCCCCCCCC(=O)OCC(O)CO (stereo not given) | inactive |
| C=C(C)OC(C)=O | inactive |
| c1ccc2[nH]c(-c3cscn3)nc2c1 | inactive |
| CCOC(=O)C(C)(C)Oc1ccc(Cl)cc1 | inactive |
| CCCCCCCC(=O)OCC(O)CO (stereo not given) | inactive |
| COC(=O)C1CCC(C(=O)OC)CC1 (stereo not given) | inactive |
| C=C(C)C(N)=O | inactive |
| OCCCc1ccccc1 | inactive |
| NC(=O)N/N=C/c1ccc([N+](=O)[O-])o1 | inactive |
| N[C@@H](Cc1c[nH]c2ccccc12)C(=O)O | inactive |
| COc1ccccc1NC(=O)CC(C)=O | inactive |
